Compounds with a hit are over-represented: about 4% of the library has one in this group of screens.
MITF TRPM1 HTS – increases MITF-driven TRPM1 promoter luciferase signal; SK-MEL-5 TRPM1-promoter luciferase, 24 h; % of positive control, neutral wells = 0; activation, % at 12.5 µM; 300,000 compounds, 0.75% hits;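 active = mean activation of at least 80% with every replicate also reaching 80%; inconclusive = mean reaches 80% but some replicate falls short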
Wnt act – Wnt/beta-catenin pathway activation. 300,000 compounds, 1.2% hits. activation, % at 9.35 µM. Wnt/beta-catenin reporter cell assay, activator, plate reader; in the data active = activation above about 30%, passing the limit was not always enough; inconclusive = no clear call, values can overlap the other calls
PAX8 inh HTS – inhibitors of PAX8 transcriptional activity in RMG-I cells; RMG-I TPO-luciferase reporter, SteadyGlo, 24 h; inhibition, % at 12.6 µM; 360,000 compounds, 1.2% hits;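 active = mean replicate inhibition at least 60% with every replicate also reaching 60%; inconclusive = only one of the two criteria is met; inactive = mean below 60% and not all replicates reaching 60%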;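 also: luciferase light reporting Pax8 driven TPO promoter activity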
esBAF inh – inhibitors of esBAF chromatin remodeling in mouse ES cells; Bmi1-luciferase knock-in reporter, 24 h; 100% = twice the neutral-well signal; reporter increase, % at 12.5 µM; 350,000 compounds, 2% hits; AID 602393; in the data active = activation above about 40%; inconclusive = no clear call, values can overlap the other calls;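 also: a rise in the Bmi1 reporter signal indicates esBAF inhibition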
TRPM1 prom inh – reduces MITF-dependent TRPM1 promoter luciferase signal | SK-MEL-5 TRPM1 promoter luciferase, 24 h | inhibition, % at 12.5 µM | 330,000 compounds, 0.83% hits | AID 488899;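 active = mean inhibition across replicates of 60% or more, whatever share of single replicates reaches that level; inconclusive = some that reach 60%, reason not given; inactive = mean inhibition across replicates below 60%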
EWS-Fli block – blocks EWS/Fli oncoprotein-driven transcription | inhibition, % at 12.6 µM | A673 NR0B1-luciferase reporter, viability-normalised | AID 651661 | 350,000 compounds, 0.67% hits;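 active = mean inhibition of at least 50% after viability correction, with every replicate also passing that limit; inconclusive = mean reaches 50% but only one of two replicates passes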;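 also: firefly luciferase signal divided by Alamar Blue viability fluorescence both relative to DMSO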
Numbers stand for hits; i = inactive; ? = inconclusive; nt = no result given.

SMILES | MITF TRPM1 HTS | Wnt act | PAX8 inh HTS | esBAF inh | TRPM1 prom inh | EWS-Fli block
CN(CC(=O)Nc1ccccc1Cl)C(=O)COC(=O)c1nc(Cl)c(Cl)c(Cl)c1Cl | i | i | i | nt | 74 | i
C[C@@H]1CCCCO[C@H](CN(C)Cc2ccc(Cl)c(Cl)c2)[C@H](C)CN([C@@H](C)CO)C(=O)c2cc(NC(=O)c3ccccc3)ccc2O1 | nt | nt | i | i | nt | i
COc1ccc(-c2cc(C(F)F)n3ncc(C(=O)N4CCc5ccccc54)c3n2)cc1 | i | i | i | i | i | 57
CSc1ccccc1OCc1cc(C(=O)NC(C)Cc2cccc(C)n2)no1 (stereo not drawn) | i | i | i | nt | i | i
Cc1ccc(NC(=O)CCc2c(C)nn(-c3ccc(N4CCCCC4)nn3)c2C)cc1F | i | i | i | 69 | i | i
CC1(C)CC(=O)c2sc(NC(=O)c3ccco3)nc2C1 | nt | i | i | i | nt | i
CC(=O)Oc1ccc([C@@H]2COc3c(ccc4c3C=CC(C)(C)O4)C2)c(OC(C)=O)c1 | i | i | nt | 49.9 | i | i
Cc1ccc(-c2nc3ccc(C)cn3c2Cc2ccccn2)cc1 | nt | i | i | nt | nt | i
CC(C)Cc1cc(C(=O)Nc2cc(Cl)ccc2Cl)no1 | i | i | i | i | i | i
COc1ccc(-c2cnc3c(NC=O)cc(-c4ccc(S(C)(=O)=O)cc4)cn23)cc1OC | nt | i | i | i | nt | i
CN1c2ccc(-c3cccc(F)c3)cc2[C@@H]2[C@@H](CCN2C(=O)c2ccccc2F)[C@H]1CO | nt | nt | i | i | nt | i
COc1ccc2c3c(n(C)c2c1)[C@H](CO)N(CC1CC1)CC31CN(Cc2nccs2)C1 | nt | nt | i | nt | nt | i
C[C@H]1CN([C@@H](C)CO)C(=O)CCCn2cc(nn2)CO[C@H]1CN(C)C(=O)NC1CCCC1 | nt | nt | nt | i | nt | i
O=c1[nH]c(/C=C/c2ccccn2)nc2ccccc12 | i | i | i | 43.9 | i | i
CN(Cc1cc(-c2ccccc2)on1)C(=O)c1cc(COc2c(F)cccc2F)on1 | i | i | i | 54 | i | i
O=C(c1ccco1)n1c(=S)nc2ccccn21 | i | nt | nt | nt | i | nt
CCOc1ccc(N=C2Sc3nc4ccc(C)cc4cc3CN2CCOC)cc1 | i | i | i | 54.1 | i | i
C[C@@H]1CN([C@H](C)CO)C(=O)c2cccc(NS(=O)(=O)c3ccc(Cl)cc3)c2O[C@H]1CN(C)C(=O)Nc1ccc(F)cc1 | nt | nt | i | i | nt | i
COc1ccc(S(=O)(=O)Nc2ccc3c(c2)C(=O)N([C@@H](C)CO)C[C@H](C)[C@H](CN(C)C(=O)NC(C)C)O3)cc1 | nt | nt | nt | i | nt | i
COC(=O)C[C@@H]1CC[C@@H]2[C@@H](COc3ccc(NC(=O)c4ccccc4)cc3C(=O)N2C)O1 | nt | nt | i | i | nt | i
Cc1ccccc1S(=O)(=O)N(C)C[C@H]1OCc2ccccc2-c2c(n(C)c3ccccc23)C(=O)N([C@@H](C)CO)C[C@H]1C | nt | nt | nt | i | nt | i
COc1ccc(-c2nc3nc(C)cc(C)n3n2)cc1 | i | 33 | i | i | i | nt
Cc1nnc(NC(=O)c2ccc(Br)cc2)s1 | 93.9 | i | nt | i | i | nt
CCNC(=O)c1sc2cc(C)ccc2c1Cl | i | i | i | 24.3 | i | i
O=C(COc1ccccc1Cl)Nc1ccc2c(c1)OCO2 | 121 | i | i | i | i | i
SMILES | MITF TRPM1 HTS | Wnt act | PAX8 inh HTS | esBAF inh | TRPM1 prom inh | EWS-Fli block
C[C@@H]1CCCCO[C@@H](CN(C)Cc2ccc(C(F)(F)F)cc2)[C@H](C)CN([C@H](C)CO)C(=O)c2cc(NC(=O)Nc3ccccc3)ccc2O1 | nt | nt | 77.9 | i | nt | i
C[C@@H]1CN([C@H](C)CO)S(=O)(=O)c2ccc(C3=CCCCC3)cc2O[C@@H]1CN(C)S(=O)(=O)c1cn(C)cn1 | nt | nt | i | i | nt | i
Cc1ccc(/C=C2/SC(=S)N(CCCC(=O)Nc3ccc(O)cc3)C2=O)cc1 | i | i | 80.9 | i | i | i
CCOC(=O)c1sc(NC(=O)c2ccccc2)cc1C | nt | nt | nt | 57 | i | nt
Cc1ccc(S(=O)(=O)c2ccc(C)cc2)cc1 | i | i | nt | i | i | i
O=C(c1ccccc1)c1cc(Cl)ccc1N1C(=O)C=CC1=O | i | i | ? | i | 84 | i
O=C1C2C3C=CC(CC3)C2C(=O)N1/N=C/c1c[nH]c2ccccc12 (stereo not drawn) | i | i | i | 61 | i | i
CCCc1cc(C(=O)N/N=C/c2cccn2C)cs1 | i | i | i | 53.5 | i | i
OC[C@H]1[C@@H](c2ccc(/C=C/c3ccccc3)cc2)[C@@H]2CN(Cc3cccnc3)CCCCN12 | nt | nt | i | i | nt | i
Cc1ccc(OCC(=O)Nc2ccccc2F)cc1C | 107 | 43 | i | nt | i | i
COc1cc(C(N)=O)ccc1OCc1ccccc1 | i | i | i | i | i | nt
CO[C@H]1CN(C)C(=O)c2ccc(NS(=O)(=O)c3cccc(F)c3)cc2OC[C@@H](C)N(C(=O)Cc2cccnc2)C[C@H]1C | nt | nt | i | i | nt | i
C[C@@H]1CN([C@H](C)CO)C(=O)c2cc(NC(=O)C3CCCCC3)ccc2O[C@@H](C)CCCCO[C@@H]1CN(C)S(=O)(=O)c1ccccc1 | nt | nt | i | i | nt | i
Cc1cc2[nH]c3ccccc3c2c(C)n1 | i | nt | i | nt | i | i
CCCNC(=O)C[C@H]1CC[C@@H]2[C@H](COc3ccc(NC(=O)c4cccc(Cl)c4)cc3C(=O)N2C)O1 | nt | nt | i | i | nt | i
Cc1cccc(N(O)C(=O)Nc2cccc(Cl)c2)c1 | nt | i | i | 51 | i | i
Clc1ccccc1Nc1nc(-c2cccnc2)cs1 | i | 55.3 | i | i | i | i
Fc1ccc(Cn2ccc(-c3cnc(-c4ccccc4)s3)n2)cc1 | i | nt | nt | nt | i | nt

Screening results as filed in PubChem.
